# Assay outcomes deposited in PubChem by several laboratories.
# TIM10 inh: growth inhibitors of isogenic TIM10 control yeast, primary screen, counter-screen for tim10-1 yeast inhibitor project, luminescence, uHTS | S. cerevisiae TIM10 strain growth, BacTiter-Glo luminescence, 24 h | 1.4% of 330,000 active | inhibition, % at 10 µM;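 active = inhibition of 40% or more at the single tested concentration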;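 note: wild-type TIM10 isogenic control strain grown at permissive 25 °C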
# tim10-1 inh: growth inhibitors of tim10-1 mutant yeast, primary screen, luminescence, uHTS; AID 463190, 2010; S. cerevisiae tim10-1 ts strain growth, BacTiter-Glo, 24 h; 2.2% of 330,000 active; inhibition, % at 20 µM;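 active = inhibition of at least 40%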;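 note: mutant grown at 25 °C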
# NLRP3 yeast inh: NALP3 inflammasome inhibitors in reconstituted yeast, primary screen, luminescence, uHTS. Yeast reconstituted NLRP3/ASC/caspase-1, beta-gal luminescence, 24 h. inhibition, % at 10 µM. 0.39% of 330,000 active. AID 2825, 2010;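 active = inhibition of 50% or more; inactive = inhibition below 50%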
# tim23-1 inh: growth inhibitors of tim23-1 mutant yeast, primary screen, luminescence, uHTS. S. cerevisiae tim23-1 growth, BacTiter-Glo luminescence, 24 h. inhibition, % at 20 µM. 1.3% of 330,000 active. AID 463212, 2010;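 active = growth inhibition of the mutant yeast at or above 50%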;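 note: temperature-sensitive mutant grown at 25 °C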
# PfHsp90 set2: growth inhibition of PfHsp90-expressing yeast, primary screen, antimalarial PfHsp90 inhibitor project, S. cerevisiae, BacTiter-Glo luminescence, single point, set 2 | BacTiter-Glo ATP, 48 h; yeast lacking PDR1 and PDR3 efflux regulators | inhibition, % at 9.4 µM | 0.32% of 310,000 active;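 active = every replicate shows inhibition above about 80%, whatever the replicate mean, limit read from the data; inconclusive = mean inhibition reaches the set limit but some replicate falls short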
# SKKanGAS inh: S. pyogenes SKKanGAS growth inhibitors in kanamycin, primary screen, streptokinase expression inhibitor project, SKKanGAS strain, BacTiter-Glo luminescence; 6 h; inhibition, % at 7.5 µM; 1.3% of 300,000 active;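 active = mean replicate score, as percent of positive control median, at least 50; inconclusive = mean below 50 but one replicate at or above 50; inactive = mean and every replicate below 50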;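 note: strain carries kanamycin resistance gene driven by streptokinase promoter and grows in 40 µg/ml kanamycin; loss of luminescence reflects streptokinase promoter inhibition or plain growth inhibition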
# tim10-1 conf: growth inhibitors of tim10-1 mutant yeast, confirmation, single concentration, luminescence, S. cerevisiae | shares compounds with tim10-1 inh | inhibition, % at 20 µM | S. cerevisiae tim10-1 ts strain growth, BacTiter-Glo, 24 h | 56% of 7,400 active;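 active = inhibition of yeast growth at or above a set limit in either of two repeat tests at 20 µM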;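 note: tim10-1 mutant grown at permissive 25 °C to find synthetic lethal compounds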
# Hits are given with their value; i = inactive; ? = inconclusive; nt = not tested or not shown. Compounds with a hit are over-represented: about 4.6% of the library has one in this group of screens.
SMILES,TIM10 inh,tim10-1 inh,NLRP3 yeast inh,tim23-1 inh,PfHsp90 set2,SKKanGAS inh,tim10-1 conf
O=C1/C(=C\c2ccc([N+](=O)[O-])cc2)CCc2ccccc21,i,47,i,i,i,i,36
O=c1c2c(nc3n1CCCCC3)sc1c(O)c(Br)ccc12,i,45,i,i,nt,i,i
N#CC1=C(N)Oc2cc3c(cc2C1c1ccc(Cl)cc1)OCO3 (stereo not drawn),i,43.5,i,i,i,i,i
CCNC(=S)N/N=C/c1ccc(OCCOc2ccccc2C)cc1,i,i,i,i,i,i,nt
Cc1cccc(-c2oc3ccccc3c2C#CCCO)c1,i,44.9,i,i,i,i,i
COc1ccc(C2=NS(=O)(=O)N(C)C(C(=O)Nc3ccc(F)cc3F)=C2)cc1,i,i,i,i,i,i,nt
CN1CCN(CC(=O)c2cc(C(C)(C)C)c(O)c(C(C)(C)C)c2)CC1,i,44,i,i,i,i,i
O=C(O)c1ccc(CSc2nnc(-c3ccccc3)n2-c2ccccc2)cc1,i,i,i,i,i,i,nt
Cc1onc(-c2ccccc2)c1C(=O)Nc1sc2c(c1C#N)CCC2,i,40.8,i,i,i,i,41.6
Cc1ccc(-c2cc(C(=O)NN=C3CCCC3)c3ccccc3n2)cc1,i,44,i,i,i,i,i
Cc1ccc(S(=O)(=O)N/N=C\c2cc([N+](=O)[O-])ccc2Cl)cc1,i,46,i,i,i,i,32
O=C(NC(=S)Nc1cc([N+](=O)[O-])ccc1O)C1CC1,i,i,i,i,i,i,nt
Cn1c(-c2ccccc2)n[nH]c1=S,i,i,i,i,i,i,nt
CCOc1ncccc1C(=O)Nc1cc(S(=O)(=O)N2CCCCCC2)ccc1OC,i,i,i,i,i,nt,nt
Cc1cccc(-n2ncc3c(NC(C)C)ncnc32)c1,i,i,i,i,i,i,nt
COc1ccc(/C(N)=N/OC(=O)c2ccco2)cc1,i,i,i,i,i,i,nt
COc1ccc(OC)c(-c2csc(NC(=O)c3ccc4c(c3)OCO4)n2)c1,i,i,i,i,i,i,nt
Cc1ccc(S(=O)(=O)n2nc(C)cc2C)cc1,i,i,i,i,i,i,nt
COc1ccc(S(=O)(=O)N2CCC(C(=O)NCCc3c[nH]c4ccccc34)CC2)cc1,i,i,i,i,i,i,nt
Cc1nnc2n(c1=O)N=C(c1ccc(Cl)cc1)CS2,i,i,i,i,i,i,nt
O=C(COc1ccccc1)OCc1csc(Nc2ccccc2)n1,i,i,i,i,i,i,nt
COc1cc(OC)c(C(=O)O/N=C(\N)c2cccc(C)c2)cc1OC,i,48,i,i,i,i,41
N/C(=N\OC(=O)C12CC3CC(CC(C3)C1)C2)c1ccncc1,i,45.4,i,i,nt,i,i
Cc1sc(N)nc1C12CC3CC(CC(C3)C1)C2,i,45.9,i,i,i,i,i
COc1cccc(NC(=O)CN(C)C(=O)C(CCSC)NC(=O)c2ccco2)c1 (stereo not drawn),i,i,i,i,i,nt,nt
SMILES,TIM10 inh,tim10-1 inh,NLRP3 yeast inh,tim23-1 inh,PfHsp90 set2,SKKanGAS inh,tim10-1 conf
Cc1ccc(Sc2ccc([N+](=O)[O-])cc2[N+](=O)[O-])nc1,i,40.3,i,i,i,i,37.3
CCc1cccc2c1NC(=O)C2(O)N1CCCC(C)C1 (stereo not drawn),i,i,i,i,i,i,nt
CN1CCN(c2ccccc2NC(=O)c2ccc(-c3ccc(Cl)c(Cl)c3)o2)CC1,i,55,i,i,nt,i,38
Cc1ccc(NC(=O)c2ccc([N+](=O)[O-])o2)c(C)c1,i,40,i,i,i,i,53
O=C(C=Cc1ccccc1)Nc1ccccc1,nt,nt,nt,nt,i,nt,nt
O=C(NCC1CCCCC1)c1cccc(Br)c1,i,i,i,i,i,i,nt
Cc1ccccc1NCN1C(=O)C2CCC(C)(C1=O)C2(C)C (stereo not drawn),i,i,i,i,i,i,nt
CC1CCCN(c2ncnc3c2cnn3-c2ccc(Cl)cc2)C1 (stereo not drawn),i,i,i,i,i,i,nt
CC(C)c1ccc(NC(=O)C2CC3CCC2C3)cc1 (stereo not drawn),i,i,i,i,i,i,nt
CC(C)(C)C1CCc2onc(C(=O)Nc3ccc(F)cc3F)c2C1 (stereo not drawn),i,41,i,i,nt,i,i
Cc1nn(Cc2ccc(Cl)cc2Cl)c(C)c1NC(=O)c1ccc(COc2cc(Cl)ccc2Cl)o1,i,i,i,i,i,i,nt
COc1ccc(NC(=O)N2CCCC(c3nc(-c4ccc(OC)cc4)no3)C2)cc1 (stereo not drawn),i,i,i,i,i,i,nt
O=C(Nc1cccc(Cl)c1)N1N=CCC1c1ccccc1 (stereo not drawn),i,48,i,i,nt,i,47
COc1ccc(/C(N)=N/OC(=O)c2cccs2)cc1OC,i,66,i,i,i,i,53
CN(C)c1ccnc(Nc2ccccc2)c1C#N,i,i,i,i,i,i,nt
COc1ccc(OC)c(N(CC(=O)Nc2ccc3c(c2)OCCO3)S(C)(=O)=O)c1,i,i,i,i,i,i,nt
CCOc1ccc(/C=C2/C(=O)N(c3ccc(OC)cc3)C(=S)N2CC(=O)OC)cc1OCC,i,41.4,i,i,i,i,i
COc1ccccc1NC(=O)Cn1nc(-c2ccc(Cl)cc2)c2ccccc2c1=O,i,i,i,i,i,i,nt
COCCNC(=O)/C(C#N)=C/C(C)=C/c1ccccc1,i,53,i,i,i,i,42
COc1cc2c(cc1OC)/C(=C/c1ccc(Br)cc1)C(=O)OC2,i,42.6,i,i,i,i,i
S=c1[nH]c(-c2ccccc2)cn1/N=C/c1ccccc1Br,i,41.9,i,i,i,i,i
CSc1ccccc1OCc1cc(C(=O)N2CCC(Oc3cccnc3)CC2)no1,i,43,i,i,nt,i,37
COc1ccc(-c2oc(=O)c3cc(OC)c(OC)cc3c2C#CCCO)cc1,i,i,i,i,i,nt,nt
